Measurements published in PubChem BioAssay (NCATS).
Records with an inconclusive call do not appear. Where a call stands in place of a potency, no number is given. Calls of active or inactive are those of the source. Unless noted, the call rests on the fitted dose curve; in most records, active means well fitted curve in the direction sought with a large enough effect; inconclusive means small, poorly fitted or top-dose-only effect, or another doubt; inactive means no such curve, though single readings can be large; an effect the other way counts as inactive or inconclusive.

Tests used:
[1] = Nrf2 qHTS screen for inhibitors: Validation (AID 493153); settings: Potency: luciferase luminescence; viability change: measured here: cytotoxicity max response
How it was run: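 A549 ARE_Fluc, 5% FBS OPTI-MEM; cpd titration, 18-24 h, 37°C/5% CO2. Read 1: CellTiter-Fluor (Ex 405/Em 525), cytotox. Read 2: luciferase lum, Nrf2 activity.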

[2] = qHTS for Inhibitors of Cell Surface uPA Generation: Validation Assay (AID 493164);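 further: RAW 264.7 macrophage cells exposed to compound for 18 h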
How it was run: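 ATP-Lite luminescence read-out: ATP remains high when uPA activity-dependent LF translocation into the cytoplasm is blocked. RAW 264.7 cells, 18 h compound exposure at 37 C; 7-point titration, 2.45 nM to 38.3 uM final.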

[3] = molecular target: Galactokinase (Homo sapiens) (UniProt P51570); experiment: qHTS Validation Assay for Inhibitors of Human Galactokinase (GALK) (AID 493189)
How it was run: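 Compounds were pin-transferred into ATP buffer, then GALK-galactose mix was added (final 5 nM enzyme, 100 uM galactose, 35 uM ATP). After 1 h at room temperature, remaining ATP was measured luminescently.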

[4] = molecular target: Peptidyl-prolyl cis-trans isomerase NIMA-interacting 1 (Homo sapiens) (UniProt Q13526); experiment: qHTS Validation Assay to Find Inhibitors of Pin1 (AID 504536; active means well fitted inhibition curve with a large enough effect in the polarisation, with a control signal flat, not every such curve was filed as active; the % refers to the polarisation)
Peptidyl-prolyl cis-trans isomerase NIMA-interacting 1 (Homo sapiens), sequence (Q13526 whole entry, looked up): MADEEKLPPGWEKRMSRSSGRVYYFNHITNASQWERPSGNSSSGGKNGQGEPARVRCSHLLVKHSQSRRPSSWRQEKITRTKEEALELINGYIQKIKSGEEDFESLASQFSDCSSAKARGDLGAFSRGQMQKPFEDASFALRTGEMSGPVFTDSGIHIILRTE
How it was run: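 Fluorescence polarization competition: compounds (titration) displace HiFluor-488-labeled Pin1-1b peptide from Pin1 (0.3 uM final) in pH 7.5 HEPES buffer with DTT, 10 min at room temperature; %Activity normalized to no-enzyme wells, curves fitted.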

[5] = molecular target: Phosphoglycerate kinase, glycosomal (Trypanosoma brucei brucei) (UniProt P07378); experiment: qHTS Validation Assay to Find Inhibitors of Phosphoglycerate Kinase (AID 504547)
How it was run: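 Compounds are pinned into the substrate/PGK mixture, and GAPDH (100nM final) is added to start the reaction by producing 1,3-BPG. After 60 minutes at room temperature, Kinase-Glo Plus is added and luminescence is measured 10 minutes later.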

[6] = molecular target: phosphoglycerate mutase (Leishmania major) (UniProt Q4Q090); experiment: qHTS Validation Assay to Find Inhibitors of Phosphoglycerate Mutase (AID 504548);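 further: end-point luminescence from Kinase-GloPlus after the PGAM reaction; series mostly up to about 58 µM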
phosphoglycerate mutase (Leishmania major), sequence (Q4Q090 1-553): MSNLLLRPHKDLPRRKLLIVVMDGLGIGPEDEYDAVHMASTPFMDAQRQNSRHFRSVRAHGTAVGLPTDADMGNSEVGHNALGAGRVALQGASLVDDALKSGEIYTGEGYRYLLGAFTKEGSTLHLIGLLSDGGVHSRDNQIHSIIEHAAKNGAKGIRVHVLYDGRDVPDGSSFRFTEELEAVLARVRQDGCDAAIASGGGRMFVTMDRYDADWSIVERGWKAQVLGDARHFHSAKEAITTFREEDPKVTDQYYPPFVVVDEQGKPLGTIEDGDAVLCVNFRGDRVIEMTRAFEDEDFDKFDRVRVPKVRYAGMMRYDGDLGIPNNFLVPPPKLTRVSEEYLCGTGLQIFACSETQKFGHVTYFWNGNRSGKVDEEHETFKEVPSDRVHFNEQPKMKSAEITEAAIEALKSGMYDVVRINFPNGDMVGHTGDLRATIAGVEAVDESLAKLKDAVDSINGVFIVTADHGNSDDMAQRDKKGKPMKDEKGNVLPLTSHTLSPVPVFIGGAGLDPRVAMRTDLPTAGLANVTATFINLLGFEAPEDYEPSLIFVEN
How it was run: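 L. major PGAM (1.25nM final) was added to substrate buffer and pinned compound, incubated 45 minutes at room temperature, then Kinase-GloPlus added; luminescence read after 10 minutes. Buffer: 100 mM TEA pH 7.6, 5 mM MgCl2, 0.01% Tween-20.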

[7] = Inducers of the Endoplasmic Reticulum Stress Response (ERSR) in human glioma: Validation (AID 504836)
How it was run: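 Stably transfected U87-MG glioma cells carrying a GRP78-based luciferase sensor; 16 h compound incubation. Luminescence end-point read 10 min after Bright-Glo addition at room temperature.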

[8] = molecular target: Ubiquitin carboxyl-terminal hydrolase 1 (Homo sapiens) (UniProt O94782); experiment: Inhibitors of USP1/UAF1: Pilot qHTS (AID 504865);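 further: rhodamine fluorescence freed from ubiquitin-rhodamine substrate followed over time; top concentration of the series differs between compounds; nearly all actives have a fitted effect of over 35% in size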
Ubiquitin carboxyl-terminal hydrolase 1 (Homo sapiens), sequence (O94782 whole entry, looked up): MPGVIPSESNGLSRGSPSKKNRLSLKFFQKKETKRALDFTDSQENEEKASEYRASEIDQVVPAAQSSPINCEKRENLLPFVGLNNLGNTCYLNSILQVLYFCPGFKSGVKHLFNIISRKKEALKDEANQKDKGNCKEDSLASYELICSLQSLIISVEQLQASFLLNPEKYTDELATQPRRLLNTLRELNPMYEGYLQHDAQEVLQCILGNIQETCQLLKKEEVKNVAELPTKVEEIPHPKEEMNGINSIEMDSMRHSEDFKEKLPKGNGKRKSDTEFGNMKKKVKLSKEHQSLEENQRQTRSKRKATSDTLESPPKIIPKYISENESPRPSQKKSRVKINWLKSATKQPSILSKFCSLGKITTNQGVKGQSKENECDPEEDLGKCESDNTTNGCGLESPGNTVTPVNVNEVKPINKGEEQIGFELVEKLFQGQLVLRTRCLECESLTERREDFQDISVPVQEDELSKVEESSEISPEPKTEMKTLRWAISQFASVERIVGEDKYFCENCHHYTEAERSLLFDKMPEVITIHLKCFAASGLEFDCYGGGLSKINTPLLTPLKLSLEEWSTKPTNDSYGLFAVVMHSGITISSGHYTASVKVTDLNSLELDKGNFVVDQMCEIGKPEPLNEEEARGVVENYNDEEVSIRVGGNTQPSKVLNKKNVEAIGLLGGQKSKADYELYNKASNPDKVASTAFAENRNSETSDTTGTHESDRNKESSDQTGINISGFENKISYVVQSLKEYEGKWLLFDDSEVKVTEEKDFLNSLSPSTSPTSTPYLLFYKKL
How it was run: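 Kinetic fluorescence assay: 1nM USP1/UAF1, 15 min compound preincubation, then 150nM Ub-Rho; 480/540 nm.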

[9] = qHTS for Inhibitors of ATXN expression: Validation of Cytotoxic Assay (AID 588349)
How it was run: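 Titrated compounds are added to cultured HEK293 cells, which are then held at 37 degrees C for 72 hr; loss of intracellular ATP, measured with CellTiter Glo, indicates toxicity.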

[10] = qHTS for Inhibitors of ATXN expression: Validation (AID 588378); further: series mostly up to about 57 µM; nearly all actives have a fitted effect of over 75% in size
How it was run: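 Validation of ATXN2 expression inhibitors uses a cell-based luciferase fusion reporter in HEK293 cells, with 24 h compound exposure and paired viability (fluorescence) and reporter (luminescence) end-point reads.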

[11] = molecular target: Voltage-gated inwardly rectifying potassium channel KCNH2 (Homo sapiens) (UniProt Q12809); experiment: qHTS Assay for Small Molecule Inhibitors of the Human hERG Channel Activity (AID 588834);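 further: U2OS cells transduced with hERG by BacMam; top concentration of the series differs between compounds; lower thallium flux fluorescence means stronger hERG block; nearly all actives have a fitted effect of over 50% in size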
How it was run: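 Cells were infected with hERG-BacMam virus for 4 hrs at room temperature, grown overnight, then seeded at 2000/well. After dye loading and roughly 10 min compound treatment, thallium influx was triggered and fluorescence recorded.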

[12] = molecular target: Glutaminase kidney isoform, mitochondrial (Homo sapiens) (UniProt O94925); experiment: qHTS for Inhibitors of Glutaminase (GLS): LOPAC Validation (AID 624146);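 further: glutamate product detected by oxidase and peroxidase coupled Amplex red fluorescence gain; series mostly up to about 46 µM; nearly all actives have a fitted effect of over 60% in size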
How it was run: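 hKGA in 45 mM KH2PO4 pH 8.2, 0.02% Tween-20 with pin-transferred compounds; 1 mM L-glutamine (stock) plus glutamate oxidase/HRP/Amplex Red coupling added. Fluorescence read initially and after 30 min at RT.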

[13] = qHTS of Trypanosoma Brucei Inhibitors: LOPAC Validation (AID 624147)
How it was run: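 Enzyme and substrate buffer are dispensed first and compound is pin-transferred. ADP at 130 uM final then starts the reaction, which runs 45 min at room temperature. Detection reagent is added for 10 min before luminescence is imaged.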

[14] = molecular target: Glucagon-like peptide 1 receptor (Homo sapiens) (UniProt P43220); experiment: qHTS of GLP-1 Receptor Agonists: LOPAC Validation (AID 624148);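 further: higher luminescence signal means agonism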
Glucagon-like peptide 1 receptor (Homo sapiens), sequence (P43220 whole entry, looked up): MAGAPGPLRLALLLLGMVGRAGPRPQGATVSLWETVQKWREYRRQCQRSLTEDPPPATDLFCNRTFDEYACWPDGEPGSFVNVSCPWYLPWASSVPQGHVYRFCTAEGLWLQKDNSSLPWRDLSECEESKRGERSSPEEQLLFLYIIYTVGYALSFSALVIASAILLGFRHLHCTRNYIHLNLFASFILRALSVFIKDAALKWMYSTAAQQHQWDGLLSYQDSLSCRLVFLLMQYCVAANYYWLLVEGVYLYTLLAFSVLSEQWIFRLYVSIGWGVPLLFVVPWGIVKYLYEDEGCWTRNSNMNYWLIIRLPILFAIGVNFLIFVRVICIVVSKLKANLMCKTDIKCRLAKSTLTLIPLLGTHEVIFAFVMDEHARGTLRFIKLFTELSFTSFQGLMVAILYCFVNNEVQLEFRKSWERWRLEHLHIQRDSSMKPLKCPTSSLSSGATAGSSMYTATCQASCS
How it was run: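 HEK293 cells stably co-expressing GLP-1R and a cAMP-responsive luciferase reporter, plated 12 hours before compound, then incubated 4-6 hr at 37 deg C. Luminescence read 12 min after detection reagent.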

[15] = qHTS of Nrf2 Activators: LOPAC Validation (AID 624149)
How it was run: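 Cells (AREc32_Fluc) are plated at 1000 per well in OPTI-MEM containing 5% FBS and left overnight. Compounds are pinned in and incubated 24 hr at 37 deg C, and firefly luciferase is detected with Steady-Glo.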

[16] = HTS Assay for Allosteric Antagonists of the Human D2 Dopamine Receptor: Hit Validation in HTRF (AID 624455);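 further: stable D1 dopamine receptor cell line scored for blocking the D1 response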
How it was run: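 Inhibition of the D1-mediated response is measured by HTRF in cells that stably express the D1 dopamine receptor. Compounds reaching this step are hits from calcium-flux antagonism testing at EC80 dopamine in inducible Hek293 Trex D2 cells.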

[17] = molecular target: Arylsulfatase A (Homo sapiens) (UniProt P15289); experiment: qHTS screen for enhancers of Arylsulfatase A (ASA1): LOPAC Validation Assay (AID 720538)
How it was run: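 First, ASA-I179S fibroblasts from an MLD patient adhered for 6 hrs. Next, compounds were added for 48h. Then pNCS substrate (0.5mM final) with lysis buffer reacted 14h at room temperature before NaOH stop and fluorescence measurement.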

[18] = qHTS for compounds that reverse cellular toxicity of Amyloid beta (A-beta) peptide in yeast: LOPAC Validation Assay (AID 720559)
How it was run: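 Activity is expressed relative to DMSO and an equimolar ferric chloride/clioquinol mix. Compounds were pinned into medium with A-beta-expressing yeast, grown 48 hr at 30 C, then read by absorbance at 600 nm.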

[19] = qHTS for Activators of Parkin Expression: LOPAC Validation Assay (NLuc Reporter) (AID 720572)
How it was run: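 NLuc signal, read 10 min after reagent and following a prior FLuc read, is normalized to DMSO (0) and positive controls (100%). Cells: neuronal Parkin-promoter coincidence reporter line; compounds tested 7-point, 24 h, 37 C, 5% CO2.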

[20] = qHTS for Activators of Parkin Expression: LOPAC Validation Assay (FLuc Reporter) (AID 720573)
How it was run: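 A neuronal cell line harbouring FLuc and NLuc reporters behind the Parkin promoter was exposed to compounds for 24 h. Firefly luciferase signal, measured after 10 min with detection reagent, was scaled to DMSO and positive-control wells.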

[21] = molecular target: T1, Hexokinase-4 (Homo sapiens) + Glucokinase regulatory protein (Homo sapiens) (UniProt P35557+Q14397); experiment: qHTS assay for inhibitors of recombinant human GCK-GKRP interaction: Diaphorase-coupled assay (AID 743205)
T1 sequence (P35557 whole entry, looked up): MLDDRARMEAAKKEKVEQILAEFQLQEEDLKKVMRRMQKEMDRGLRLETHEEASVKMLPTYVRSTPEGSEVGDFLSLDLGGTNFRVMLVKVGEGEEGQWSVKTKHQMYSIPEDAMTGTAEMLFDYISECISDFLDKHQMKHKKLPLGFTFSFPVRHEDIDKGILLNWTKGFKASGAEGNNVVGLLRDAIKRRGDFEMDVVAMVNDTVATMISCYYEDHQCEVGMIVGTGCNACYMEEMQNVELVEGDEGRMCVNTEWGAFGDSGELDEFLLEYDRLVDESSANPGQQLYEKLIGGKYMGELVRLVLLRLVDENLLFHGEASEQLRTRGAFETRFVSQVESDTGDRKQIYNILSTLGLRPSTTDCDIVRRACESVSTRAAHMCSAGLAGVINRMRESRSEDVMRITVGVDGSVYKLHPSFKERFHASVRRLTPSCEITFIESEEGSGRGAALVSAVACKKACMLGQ
T1 sequence (Q14397 whole entry, looked up): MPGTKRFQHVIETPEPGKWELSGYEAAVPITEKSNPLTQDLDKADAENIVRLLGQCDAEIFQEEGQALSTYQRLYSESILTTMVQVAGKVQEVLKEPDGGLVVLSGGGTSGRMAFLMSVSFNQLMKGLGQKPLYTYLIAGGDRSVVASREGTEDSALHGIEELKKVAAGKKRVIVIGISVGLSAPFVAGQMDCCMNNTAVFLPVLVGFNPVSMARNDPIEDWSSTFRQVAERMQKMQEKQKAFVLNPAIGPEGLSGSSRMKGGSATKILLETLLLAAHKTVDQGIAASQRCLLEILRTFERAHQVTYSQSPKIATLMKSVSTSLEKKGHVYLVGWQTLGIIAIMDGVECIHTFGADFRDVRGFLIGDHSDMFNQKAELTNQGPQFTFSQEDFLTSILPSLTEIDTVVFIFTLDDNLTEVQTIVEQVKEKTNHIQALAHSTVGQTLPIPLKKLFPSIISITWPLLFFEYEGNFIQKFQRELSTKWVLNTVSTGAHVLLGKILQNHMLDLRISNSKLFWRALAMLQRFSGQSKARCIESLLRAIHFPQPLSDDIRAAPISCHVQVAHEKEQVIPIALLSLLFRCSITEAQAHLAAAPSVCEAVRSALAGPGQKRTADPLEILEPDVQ
How it was run: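 Inhibitors of the GCK–GKRP complex relieve GKRP suppression of GCK, detected through a G6PDH–diaphorase cascade reducing resazurin. Human GST-GCK and FLAG-GKRP are used at 10 nM with 5 mM glucose and 0.4 mM ATP.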

[22] = molecular target: T1, Hexokinase-4 (Homo sapiens) + Glucokinase regulatory protein (Homo sapiens); experiment: qHTS assay for inhibitors of recombinant human GCK-GKRP interaction: ADP-Glo assay (AID 743206)
How it was run: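 Pin-transferred compounds meet a 15 nM GST-GCK/15 nM FLAG-GKRP/2 uM S6P mix (dispense concentrations). ATP is then added to 0.4 mM final with 5 mM glucose, and the reaction runs 60 min at room temperature. ADP is quantified luminescently.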

[23] = molecular target: T1, Hexokinase-4 (Homo sapiens) + Glucokinase regulatory protein (Homo sapiens); experiment: qHTS assay for inhibitors of recombinant human GCK-GKRP interaction: HTRF assay (AID 743207)
How it was run: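 Steps: dispense GCK–GKRP complex (5 nM each, GST- and FLAG-tagged) with 2 uM S6P; pin in compounds; add XL665/Eu-cryptate-labelled antibodies; incubate 60 min at room temperature; read time-resolved FRET at 665 and 615 nm.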

[24] = qHTS Assay for Identifying Gametocytocidal Compounds (AID 743244);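 further: actives lower the fluorescent signal which means gametocytes are killed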; settings: P. falciparum 3D7 stage III-V gametocytes, alamarBlue, 72 h; max response: stronger effect = lower value
How it was run: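 3D7 gametocytes, stages III–V, 20,000/well; cpd 72 h, 37 °C/5% CO2; + alamarBlue 24 h; fluor. Ex 525/Em 598.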

[25] = Natriuretic polypeptide receptor (hNpr1) antagonism - Pilot counterscreen GloSensor control cell line (AID 1347045; calls by dose curve; further: series mostly up to about 38 µM)
How it was run: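 Cells were first seeded and incubated overnight at 37C, then loaded with 2% GloSensor substrate for 2 h. Compounds were added for 30 min at room temperature, followed by a baseline read, 50 uM SNP and a final read after 20 min.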

[26] = molecular target: Atrial natriuretic peptide receptor 1 (Homo sapiens) (UniProt P16066); experiment: Natriuretic polypeptide receptor (hNpr1) antagonism - Pilot screen (AID 1347049; calls by dose curve;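 further: agonist-evoked cGMP luminescence read 20 min after hNppA addition; series mostly up to about 58 µM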)
How it was run: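 cGMP-sensor HEK293/hNpr1 cells, 1500/well, plated overnight at 37C. 2% GloSensor reagent, 2 h RT. Compound (23 nL pin transfer) 30 min RT, baseline luminescence pre-read. 0.1 nM hNppA, 20 min RT, post-read.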

[27] = molecular target: Atrial natriuretic peptide receptor 2 (Homo sapiens) (UniProt P20594); experiment: Natriuretic polypeptide receptor (hNpr2) antagonism - Pilot subtype selectivity assay (AID 1347050; calls by dose curve)
How it was run: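 Luminescence from a genetically encoded cGMP luciferase biosensor in hNpr2-expressing HEK293 cells is read before and 20 min after adding 1 nM hNppC. Test compounds, in interplate 1:5 titrations, are added 30-50 min ahead of the agonist.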

[28] = molecular target: Parathyroid hormone/parathyroid hormone-related peptide receptor (Homo sapiens) (UniProt Q03431); experiment: qHTS for PTHR1 Agonists: Optimization Screen against the NCGC LOPAC library (AID 1347079);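 further: GloSensor cAMP luminescence in HEK-293 GP2 cells expressing human PTHR1 with IBMX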
How it was run: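 HEK-293 GP2 cells, PTHR1 + GloSensor cAMP; 3000 cells/well, o/n. Luciferin + IBMX 0.5mM each (stock), 1 hr 37C. Cpd titration, 1 hr 37C. Lum after 15 min RT. Ctrl M-PTH(1-15) top 10uM.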

[29] = qHTS for Inhibitors of the Functional Ribonucleoprotein Complex (vRNP) of Lassa (LASV) Arenavirus: LASV Primary Screen - GLuc reporter signal (AID 1347082; calls by dose curve; tested in HEK293 reporter line; further: series mostly up to about 57 µM; nearly all actives have a fitted effect of over 60% in size)
[30] = qHTS for Inhibitors of the Functional Ribonucleoprotein Complex (vRNP) of Lassa (LASV) Arenavirus: Viability assay - alamar blue signal for LASV Primary Screen (AID 1347083; calls by dose curve; tested in HEK293 reporter line; further: series mostly up to about 57 µM; nearly all actives have a fitted effect of over 80% in size)
[31] = qHTS for Inhibitors of the Functional Ribonucleoprotein Complex (vRNP) of Lymphocytic Choriomeningitis Arenaviruses (LCMV): Viability assay - alamar blue signal for LCMV Primary Screen (AID 1347085; calls by dose curve; tested in HEK293 reporter line; further: series mostly up to about 57 µM; nearly all actives have a fitted effect of over 80% in size)
[32] = molecular target: Lysine-specific demethylase 5B (Homo sapiens) (UniProt Q9UGL1); experiment: Optimization screen for KDM5B Histone Demethylases FDH coupled qHTS against the LOPAC library (AID 1347166)
Lysine-specific demethylase 5B (Homo sapiens), sequence (Q9UGL1 whole entry, looked up): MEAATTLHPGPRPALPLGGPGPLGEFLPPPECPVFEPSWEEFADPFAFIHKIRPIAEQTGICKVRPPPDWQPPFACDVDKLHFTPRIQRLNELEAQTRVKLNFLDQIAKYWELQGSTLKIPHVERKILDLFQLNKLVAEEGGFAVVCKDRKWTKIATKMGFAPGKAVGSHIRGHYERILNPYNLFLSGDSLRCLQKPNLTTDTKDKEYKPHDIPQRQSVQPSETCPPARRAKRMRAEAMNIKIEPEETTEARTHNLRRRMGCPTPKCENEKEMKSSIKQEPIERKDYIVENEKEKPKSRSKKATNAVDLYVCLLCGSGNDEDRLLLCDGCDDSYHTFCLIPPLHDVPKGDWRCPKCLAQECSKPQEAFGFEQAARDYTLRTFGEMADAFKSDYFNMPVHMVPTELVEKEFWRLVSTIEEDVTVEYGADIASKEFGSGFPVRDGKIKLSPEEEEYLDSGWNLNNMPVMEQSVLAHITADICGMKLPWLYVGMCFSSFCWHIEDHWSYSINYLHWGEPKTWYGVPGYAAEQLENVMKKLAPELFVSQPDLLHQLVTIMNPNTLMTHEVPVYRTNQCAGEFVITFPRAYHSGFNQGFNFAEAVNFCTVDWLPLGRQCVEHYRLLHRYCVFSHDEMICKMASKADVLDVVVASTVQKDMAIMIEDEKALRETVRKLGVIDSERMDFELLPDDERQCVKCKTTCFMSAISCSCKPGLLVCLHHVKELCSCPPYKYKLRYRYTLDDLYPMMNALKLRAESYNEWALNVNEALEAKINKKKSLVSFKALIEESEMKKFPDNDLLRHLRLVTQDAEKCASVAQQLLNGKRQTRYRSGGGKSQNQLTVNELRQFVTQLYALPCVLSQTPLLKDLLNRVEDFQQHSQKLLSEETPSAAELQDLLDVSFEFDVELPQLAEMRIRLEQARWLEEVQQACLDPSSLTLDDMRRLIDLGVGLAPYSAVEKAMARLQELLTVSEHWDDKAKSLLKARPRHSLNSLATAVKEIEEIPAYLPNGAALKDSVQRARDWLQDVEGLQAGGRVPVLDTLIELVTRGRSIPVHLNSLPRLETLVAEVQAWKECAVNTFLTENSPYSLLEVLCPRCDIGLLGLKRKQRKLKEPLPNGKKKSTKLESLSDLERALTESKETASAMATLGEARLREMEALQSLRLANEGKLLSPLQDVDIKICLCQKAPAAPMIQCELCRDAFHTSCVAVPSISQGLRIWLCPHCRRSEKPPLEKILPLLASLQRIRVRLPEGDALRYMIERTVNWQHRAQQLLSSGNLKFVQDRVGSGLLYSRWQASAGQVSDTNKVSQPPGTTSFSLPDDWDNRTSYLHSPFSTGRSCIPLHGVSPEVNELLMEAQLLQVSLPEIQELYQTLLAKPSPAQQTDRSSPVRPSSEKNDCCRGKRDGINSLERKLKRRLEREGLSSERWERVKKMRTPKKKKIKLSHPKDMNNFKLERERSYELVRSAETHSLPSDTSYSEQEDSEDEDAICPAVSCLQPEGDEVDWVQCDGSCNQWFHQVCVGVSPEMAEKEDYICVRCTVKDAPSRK
How it was run: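 KDM5BDeltaAP (200nM final) in 50mM HEPES pH 7.5, 0.01% Tween-20 was preincubated with compound for 10 min at room temperature. A substrate mix of 12.5uM H3K4Me3, 25uM a-ketoglutarate, ascorbate, Fe2+, NAD+ and formaldehyde dehydrogenase was then added. NADH fluorescence (340/450 nm) was read initially and after 30 min.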

[33] = Validation qHTS assay for inhibitors of Activation Induced Cytidine Deaminase (AID): UDG Counterscreen signal (AID 1347427)
How it was run: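 Fluorescence at 560 nm excitation, 665 nm emission reports UDG signal after 250 mM NaOH (2x) addition and 30 min. Enzymes (AID 1 uM, UDG 2 U/mL, at 4/3x) preincubated 10 min with compound, then 4 h with 4x 250 nM DJC20/DJC23 substrate at room temperature.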

[34] = molecular target: Single-stranded DNA cytosine deaminase (Homo sapiens) (UniProt Q9GZX7); experiment: Validation qHTS assay for inhibitors of Activation Induced Cytidine Deaminase (AID): AID signal (AID 1347429)
Single-stranded DNA cytosine deaminase (Homo sapiens), sequence (Q9GZX7 whole entry, looked up): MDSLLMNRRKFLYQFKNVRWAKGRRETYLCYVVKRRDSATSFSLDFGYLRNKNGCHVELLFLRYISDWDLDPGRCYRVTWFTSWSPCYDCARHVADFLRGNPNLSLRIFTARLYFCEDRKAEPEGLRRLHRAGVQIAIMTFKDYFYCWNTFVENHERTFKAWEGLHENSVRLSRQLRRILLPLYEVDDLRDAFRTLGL
How it was run: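 Steps: dispense AID with UDG; pin-transfer compound up to 114 uM final; add DJC20/DJC23 substrate and hold 4 hr at room temperature; add NaOH, hold 30 min; read FRET signal (540/590 nm).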

[35] = Primary qHTS for inhibitors of La Crosse Virus (LACV) - induced cell death in SH-SY5Y cells (AID 1508616);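 further: top concentration of the series differs between compounds; higher means more rescue of cells from virus-induced death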
How it was run: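 SH-SY5Y, 6000 cells/well; cpd via pin tool in DMSO; LACV 0.01 MOI; 6 d 37C 5% CO2; ATPLite, 5 min RT; luminescence normalized to ±virus DMSO controls.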

O=[N+]([O-])c1ccc(O[C@@H]2O[C@H](CO)[C@@H](O)[C@H](O)[C@H]2F)c([N+](=O)[O-])c1
viability change [1]: -9.61%
outcome [2]: inactive
outcome [3]: inactive
Potency [4]: inactive
Potency [5]: inactive
outcome [6]: inactive
outcome [7]: inactive
Potency [8]: inactive
outcome [9]: inactive
Potency [10]: inactive
Potency [11]: inactive
outcome [12]: inactive
outcome [13]: inactive
outcome [14]: inactive
outcome [15]: inactive
outcome [16]: inactive
Potency [17]: inactive
outcome [18]: inactive
outcome [19]: inactive
outcome [20]: inactive
outcome [21]: inactive
outcome [22]: inactive
outcome [23]: inactive
max response [24]: 12.9% (inactive)
outcome [25]: inactive
outcome [26]: inactive
outcome [27]: inactive
outcome [28]: inactive
Potency [29]: inactive
Potency [30]: inactive
Potency [31]: inactive
outcome [32]: inactive
outcome [33]: inactive
outcome [34]: inactive
outcome [35]: inactive
